According to PubChem BioAssay AID492998 (Southern Research Specialized Biocontainment Screening …, 2010):
The whole screen tested about 2,300 compounds, of which about 550 (24%) were called active. No rule for the calls is given here. Only a sample is shown. Measured potencies and affinities stand elsewhere.

Assay: Vero E6 cell cytotoxicity, dose response, cytotoxicity control for non-replicating M. tuberculosis project, secondary assay (AID 492998)
Conditions: series mostly up to 20 µM
With `CC(=O)N(c1nnc(-c2ccc(C)cc2)s1)C1CCCC1` the outcome was “inactive”.
With `COc1ccc(-c2nnn(Cc3ccccc3)n2)cc1` the outcome was “inactive”.
In the case of `Cc1nnc(N/N=C/c2ccc(-c3ccc(Br)cc3)o2)n1N`, the outcome is reported as “inactive”.
With `O=C(OCC(=O)N1CCC(c2ccccc2)=N1)c1ccc([N+](=O)[O-])s1` the outcome was “inactive”.
In the case of `O=C(NCCCN1CCOCC1)c1ccc(CSc2ccc(Cl)cc2)cc1`, the outcome is reported as “inactive”.
With `COc1cccc(C(=O)OCn2nnc3ccccc3c2=O)c1OC` the outcome was “inactive”.
For `O=C(OCn1nnc2ccccc2c1=O)c1ccc(Br)o1`, the outcome was “inactive”.
With `CCc1cc(OCCCCNCc2ccccc2)ccc1Cl` the outcome was “inactive”.
With `C=CCOc1ccc(CNCCO)cc1OCC` the outcome was “inactive”.
With `CCCn1nnnc1NCc1ccc(CC)cc1` the outcome was “inactive”.
For `O=C(CCCSc1nc2ccccc2s1)NCc1ccco1`, the outcome was “inactive”.
With `CC(C)CCC1=NN(C(=O)c2ccco2)C(O)(C(F)(F)F)C1` (configuration not stated) the outcome was “inactive”.
With `O=C1CC(=O)CC(c2ccccc2)C1` the outcome was “inactive”.
For `Cc1cccc(N2CCN(Cc3ccc([N+](=O)[O-])o3)CC2)c1C`, the outcome was “inactive”.
In the case of `NC1=NC[C@H](Cc2ccccc2)N1CCCCC1CCCCC1`, the outcome is reported as “inactive”.
With `CCCC(=O)N1CCC(Cc2ccccc2)CC1` the outcome was “inactive”.
For `CCc1ccc(N2CCN(CCNC(=O)Nc3ccc(OC)cc3)CC2)cc1`, the outcome was “inactive”.
With `COc1ccc(-c2cc(C(F)(F)F)nc(S(C)(=O)=O)n2)cc1` the outcome was “inactive”.
With `O=C(Oc1c(-c2ccco2)oc2ccccc2c1=O)c1cccnc1` the outcome was “inactive”.
With `CC(=O)Oc1c(-c2ccco2)oc2ccccc2c1=O` the outcome was “inactive”.
For `Cc1ccc2c(C)ccc(O)c2n1`, the outcome was “inactive”.
For `Cc1cccc(NCc2nnc(-c3ccccc3)o2)c1C`, the outcome was “inactive”.
With `CC(C)(C)C(=O)COc1ccccc1[N+](=O)[O-]` the outcome was “inactive”.
For `CCOc1ccc(C(=O)Nc2nnc(C3=COCCO3)o2)cc1`, the outcome was “inactive”.
In the case of `CCCCNC(=O)Nc1nnc(-c2ccc(OCC)cc2)o1`, the outcome is reported as “inactive”.
With `CCS(=O)(=O)c1ncc(Cl)c(C(=O)Nc2ccc(S(=O)(=O)N(C)c3ccccc3)cc2)n1` the outcome was “inactive”.
With `O=C(Nc1nnc(-c2ccc3c(c2)CCCC3)o1)c1c(F)cccc1F` the outcome was “inactive”.
With `COc1cccc(C(=O)OCC(=O)Nc2nnc(-c3ccccc3)o2)c1` the outcome was “inactive”.
For `Cc1cccc(C(=O)Nc2nnc(-c3cccnc3)o2)c1`, the outcome was “inactive”.
For `CCOc1ccccc1C(=O)OCC(=O)Nc1nnc(-c2ccccc2)o1`, the outcome was “inactive”.
In the case of `c1ccc(-c2nnc(SCc3cn4ccsc4n3)o2)cc1`, the outcome is reported as “inactive”.
With `CCS(=O)(=O)c1ncc(Cl)c(C(=O)Nc2ccc(C)cc2)n1` the outcome was “inactive”.
In the case of `CCCCn1c(N)c(-c2nc3ccccc3o2)c2c([N+](=O)[O-])nn(CC)c(=O)c21`, the outcome is reported as “inactive”.
In the case of `CCOC(=O)c1sc(NC(=O)CCN2CC(C)OC(C)C2)c(C(=O)OCC)c1C` (configuration not stated), the outcome is reported as “inactive”.
With `CCCNC(=O)NC(=O)COc1ccc(-c2ccc(C#N)cc2)cc1` the outcome was “inactive”.
In the case of `Cc1ccc(NCCC(=O)c2cccs2)cc1Cl`, the outcome is reported as “inactive”.
In the case of `Cc1ccc(Sc2ncccc2N)cc1`, the outcome is reported as “inactive”.
For `Oc1ccccc1CN1CCCC(N2CCN(c3cccc(C(F)(F)F)c3)CC2)C1` (configuration not stated), the outcome was “inactive”.
For `Cc1ccnc(NC(=O)CCc2c[nH]c3ccccc23)c1`, the outcome was “inactive”.
For `C/C(=N\Nc1ccc(Cl)cc1)c1ccccn1`, the outcome was “inactive”.
For `O=C(CCc1c[nH]c2ccccc12)Nc1ncccc1O`, the outcome was “inactive”.
In the case of `COc1ccc2oc(=O)c(/C(C)=N/NC(=O)c3ccncc3)cc2c1`, the outcome is reported as “inactive”.
With `COc1cc(/C=N/NC(=O)c2ccccn2)ccc1OC(=O)c1cccs1` the outcome was “inactive”.
For `CC(C)c1ccc(/C=N/NC(=O)c2ccccn2)cc1`, the outcome was “inactive”.
In the case of `C/C(=N\Nc1cccc2cccnc12)c1ccccn1`, the outcome is reported as “inactive”.
With `CC(/C=C\C=C\c1ccccc1)=N\NC(=O)c1cncc(Br)c1` the outcome was “inactive”.
With `CCCn1nnnc1NC(=O)COc1ccc(Br)cc1` the outcome was “inactive”.
In the case of `Cc1ccccc1-n1c(C)cc(/C=N/NC(=O)c2ccncc2)c1C`, the outcome is reported as “inactive”.
For `O=[N+]([O-])c1ncccc1Oc1nc(-c2cccnc2)nc2ccccc12`, the outcome was “inactive”.
For `Clc1ccccc1OCc1nnc(-c2ccccc2)o1`, the outcome was “inactive”.
For `CCOC(=O)/C=C1\Nc2ccccc2OC1=O`, the outcome was “inactive”.
With `N=c1oc2ccccc2cc1C(=O)Nc1ccccc1` the outcome was “inactive”.
With `N#CC(C(=O)Nc1ccccc1)=C1Nc2ccccc2N1` the outcome was “inactive”.
For `Cc1ccc(OC(=O)c2ccc(Br)o2)cc1`, the outcome was “inactive”.
For `CCC(=O)c1ccc(OCC(=O)OCC(=O)c2cc(C)n(C3CC3)c2C)cc1`, the outcome was “inactive”.
With `CC(C)(C)NCc1cc(Br)ccc1OCc1cccs1` the outcome was “inactive”.
With `O=C(OCC(=O)N1CCN(c2ccccc2)CC1)c1cnc(Cl)c(Cl)c1` the outcome was “inactive”.
For `O=C(NCc1ccco1)c1nc2ccccc2s1`, the outcome was “inactive”.
With `O=C1CC(N2CCN(c3ccccc3)CC2)C(=O)N1CCc1ccccc1` (configuration not stated) the outcome was “inactive”.
With `COC(=O)COc1ccc(-c2ccccc2)cc1C=O` the outcome was “inactive”.
For `CC(C)(O)C#Cc1ccc(C(=O)Nc2ccc3c(c2)OCO3)s1`, the outcome was “inactive”.
In the case of `O=[N+]([O-])c1ccc2nc(SCc3cn4ccccc4n3)[nH]c2c1`, the outcome is reported as “inactive”.
With `O=C(Nc1nc2ccccc2[nH]1)c1cccc([N+](=O)[O-])c1` the outcome was “inactive”.
In the case of `N/N=C(/Cc1nc2ccccc2[nH]1)c1ccc([N+](=O)[O-])cc1`, the outcome is reported as “inactive”.
With `C#CCSc1nnc(-c2ccc([N+](=O)[O-])cc2)o1` the outcome was “inactive”.
For `CC1(C)CC(=O)C(C2NCCc3ccccc32)=C(O)C1` (configuration not stated), the outcome was “inactive”.
For `CCCOc1ccc(N2CC(C(=O)Nc3ccccn3)CC2=O)cc1` (configuration not stated), the outcome was “inactive”.
In the case of `COc1ccc(/C=N/NC(=O)C(=O)NCc2cccnc2)cc1OC`, the outcome is reported as “inactive”.
In the case of `COc1cc(OC)c2c(OC)cccc2n1`, the outcome is reported as “inactive”.
In the case of `CC(C)(C)Sc1ccc2nc3c(n2c1)CCCC3`, the outcome is reported as “inactive”.
With `CC(/C=C/c1ccc2c(c1)OCO2)=N/NC(=O)C1COc2ccccc2O1` (configuration not stated) the outcome was “inactive”.
In the case of `CCOC(=O)Cn1nc(/C=C/c2ccccc2)ccc1=O`, the outcome is reported as “inactive”.
For `CCOc1cccc2cc(C(=O)NC(C)c3ccccc3)c(=N)oc12` (configuration not stated), the outcome was “inactive”.
With `O=C(N/N=C/c1ccc(O)cc1)c1cccc(C(F)(F)F)c1` the outcome was “inactive”.
In the case of `O=C(Nc1nnc(C2=COCCO2)o1)c1cccc(C(F)(F)F)c1`, the outcome is reported as “inactive”.
With `Nc1ccccc1Nc1ccccc1` the outcome was “inactive”.
In the case of `CCCCCCOC(=O)C(C#N)c1nc2ccccc2nc1N1CCN(CC)CC1` (configuration not stated), the outcome is reported as “inactive”.
With `CCCn1c(O)c(N=NC(=O)c2ccco2)c2ccccc21` the outcome was “inactive”.
In the case of `CCc1ccc(N2C(=O)CC(N3CCC(C(=O)OC)CC3)C2=O)cc1` (configuration not stated), the outcome is reported as “inactive”.
In the case of `O=C(NCCc1c[nH]c2ccccc12)c1cc2ccccc2oc1=O`, the outcome is reported as “inactive”.
In the case of `O=C(CNC(=O)c1ccccc1)OC1CCCCC1`, the outcome is reported as “inactive”.
With `Cc1cc(C)cc(OCC(=O)N/N=C/c2ccc([N+](=O)[O-])o2)c1` the outcome was “inactive”.
For `CCCCCCCC(=O)N/N=C/c1ccc([N+](=O)[O-])o1`, the outcome was “inactive”.
For `O=C(CCSc1nnc(-c2ccccc2)o1)N1CCOCC1`, the outcome was “inactive”.
In the case of `Cc1cc(C)n2nc(N)c(N=Nc3ccccc3)c2n1`, the outcome is reported as “inactive”.
In the case of `CCC(C)n1nnc2c(=O)oc3ccccc3c21` (configuration not stated), the outcome is reported as “inactive”.
For `CCOc1ccc(NC(=O)COC(=O)C2(C)CC2(Cl)Cl)c([N+](=O)[O-])c1` (configuration not stated), the outcome was “inactive”.
For `N#Cc1cc(N)ccc1-n1cccc1`, the outcome was “inactive”.
For `N/C(=N\OC(=O)CC1CCCCC1)c1ccncc1`, the outcome was “inactive”.
In the case of `CC(C)CN1C(=O)CC(Sc2ccccc2C(=O)O)C1=O` (configuration not stated), the outcome is reported as “inactive”.
For `O=C1CC(N2CCC(c3nc4ccccc4o3)CC2)C(=O)N1` (configuration not stated), the outcome was “inactive”.
In the case of `COc1ccccc1NC(=O)CCN1CCN(c2ccc(Cl)cc2)CC1`, the outcome is reported as “inactive”.
With `CC(C)n1c(=S)[nH]c2ccccc2c1=O` the outcome was “inactive”.
In the case of `O=C(N/N=C/c1ccc([N+](=O)[O-])s1)c1ccccc1`, the outcome is reported as “inactive”.
With `Cn1cccc1/C=N/NC(=O)c1ccncc1` the outcome was “inactive”.
For `Cc1ccc(C(=O)N/N=C\c2ccc(-c3ccc(Cl)cc3)o2)cn1`, the outcome was “inactive”.
In the case of `O=C(N/N=C/c1ccc(Br)s1)c1cccnc1`, the outcome is reported as “inactive”.
In the case of `Cc1ccc(C(=O)N/N=C/C=C/c2ccccc2)cc1`, the outcome is reported as “inactive”.
With `Cc1ccc(C(=O)N/N=C\c2ccc[nH]2)cn1` the outcome was “inactive”.
With `COc1cccc(-c2nc(C=O)cs2)c1` the outcome was “inactive”.
With `CCCOc1ccc(N2C(=O)CC(N3CCCC(C(=O)N4CCCC4)C3)C2=O)cc1` (configuration not stated) the outcome was “inactive”.
With `COC(=O)CN(C#N)c1nc(SC)nc(N(C)C)n1` the outcome was “inactive”.
With `CC(C)C[C@H]1CN=C(Nc2ccccc2)N1CCCC1CCCCC1` the outcome was “inactive”.
For `CCSc1nc(O)c(C2OC(=O)c3c2ccc(OC)c3OC)c(=O)n1-c1ccccc1` (configuration not stated), the outcome was “inactive”.
With `CCOc1cccc2cc(C(=O)Nc3nccs3)c(=O)oc12` the outcome was “inactive”.
For `O=C(CN1CCC(NC(=O)c2cccc(F)c2)CC1)Nc1ccc(Br)cc1`, the outcome was “inactive”.
For `Cc1onc(-c2ccccc2)c1C(=O)Nc1nnc(COc2ccc(Cl)cc2)s1`, the outcome was “inactive”.
With `O=C(N/N=C/c1ccc(Br)s1)c1ccncc1` the outcome was “inactive”.
With `Cc1ccc(/C=N/NC(=O)c2ccncc2)s1` the outcome was “inactive”.
In the case of `CC(=O)N1N=C(c2ccccc2)OC1c1ccc([N+](=O)[O-])s1` (configuration not stated), the outcome is reported as “inactive”.
In the case of `O=C(Nc1ccccc1)c1cc2ccccc2o1`, the outcome is reported as “inactive”.
In the case of `CN(C)Cc1ccccc1Sc1ccc(Br)cc1`, the outcome is reported as “inactive”.
For `CC(C)(NO)/C(=N\O)c1ccccc1`, the outcome was “inactive”.
With `CCCOC(=O)c1ccc(-c2ccc(C=O)o2)cc1` the outcome was “inactive”.
For `Cc1ccc2nc3c(c(N)c2c1)CCN3c1ccccc1`, the outcome was “inactive”.
With `C=C(C)C1Cc2c(C)nn(-c3nc(C)cc(C)n3)c2C1` (configuration not stated) the outcome was “inactive”.
For `CCc1nnc(N/N=C/c2ccc(-c3ccc([N+](=O)[O-])cc3)o2)n1N`, the outcome was “inactive”.
With `Cc1cccc(NC(=O)COC(=O)c2cc3ccccc3oc2=O)c1` the outcome was “inactive”.
In the case of `CCOc1cccc2cc(C(=O)NCc3ccccc3)c(=N)oc12`, the outcome is reported as “inactive”.
With `Cc1ccc(N=Nc2c(C)[nH]n(C(N)=S)c2=O)cc1C` the outcome was “inactive”.
For `O=C(c1ccc(-c2ccc([N+](=O)[O-])cc2)o1)N1CCN(S(=O)(=O)c2cccs2)CC1`, the outcome was “inactive”.
With `COc1cccc(NC(=O)c2ccc(-c3ccc([N+](=O)[O-])cc3)o2)c1` the outcome was “inactive”.
